PI5P4K alpha inh: PI5P4K alpha (human) kinase inhibition. P48426. PI5P4Kalpha enzyme, ADP-Glo luminescence, 60 min; hits give low values. max response, %. hit rate 1.2% among 330,000. AID 652105; active = max response of -50% or lower; inconclusive = between -30% and -50%; inactive = -30% or higher; also: value at the top dose of about 77 µM
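Human PI5P4Kalpha with substrate in 0.038 M HEPES pH 7.4, 0.28 mM EGTA, 0.1% CHAPS, 5% DMSO; reaction started with 5 microM ATP (final), 60 min at room temperature. ADP formed read by ADP-Glo luminescence.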
D3 ag: agonists of human D3 dopamine receptor; D3R DiscoveRx beta-arrestin cells, luminescence, 90 min; hit rate 0.58% among 410,000; max activation, %; AID 652048; P35462; in the data active = max activation above about 30%
Target sequence (P35462 whole entry, looked up): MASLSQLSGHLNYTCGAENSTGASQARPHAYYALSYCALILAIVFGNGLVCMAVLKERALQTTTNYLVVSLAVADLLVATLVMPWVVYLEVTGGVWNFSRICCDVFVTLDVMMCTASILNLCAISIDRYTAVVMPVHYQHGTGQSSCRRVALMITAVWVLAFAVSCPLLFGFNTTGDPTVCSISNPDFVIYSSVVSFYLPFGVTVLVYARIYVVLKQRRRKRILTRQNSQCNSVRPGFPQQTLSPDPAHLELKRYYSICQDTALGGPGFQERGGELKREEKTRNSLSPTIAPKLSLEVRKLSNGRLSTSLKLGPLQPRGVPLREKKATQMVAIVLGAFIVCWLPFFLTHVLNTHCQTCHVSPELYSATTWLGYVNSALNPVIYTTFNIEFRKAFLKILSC
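Agonist-mode cell screen: cells plated at 1500/well and incubated overnight at 37 °C, then exposed to library compounds for 90 min at 37 °C. Detection reagent was added for 30–60 min at room temperature, and luminescence was read.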
LDHA inh: inhibitors of human lactate dehydrogenase A. P00338. purified LDHA, NADH/diaphorase-resazurin fluorescence; hits give low values. activity change, % (values are at about 110 or 230 µM). hit rate 0.15% among 480,000; in the data active = activity change below about -30%; inconclusive = mostly about -25% to -30%
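Human LDH5 at 2 nM final in Tris HCl pH 7.4 with 0.06 mM NADH and 0.2 mM pyruvate, reacted 5 minutes at room temperature. Remaining NADH coupled via diaphorase/resazurin; resorufin fluorescence read at 0 and 20 minutes, normalized to enzyme-free and DMSO wells.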
PI4K2A inh: inhibitors of human PI4K2A; activity change, negative = inhibition, % at 76.9 µM; hit rate 0.13% among 420,000; AID 1346378; purified PI4K2A, ADP-Glo luminescence, 1 h; hits give low values; in the data active = activity change below about -50%; inconclusive = mostly about -30% to -49%
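Compounds are screened against recombinant PI4K2A using PI as substrate and ATP, the latter dispensed at 300 microM. Reactions run one hour at ambient temperature before ADP-Glo detection; full inhibition defined by wells lacking enzyme.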
D3 antag: D3 dopamine receptor (human) antagonism | P35462 | D3R cells, DiscoveRx beta-arrestin luminescence, antagonist mode; hits give low values | max response, negative = inhibition, % | hit rate 2.5% among 360,000 | AID 652054; in the data active = max response below about -50%; inconclusive = no clear call, values can overlap the other calls
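Cells expressing the human receptor were seeded at 1500 cells/well, incubated overnight at 37 degrees C in 5% CO2, then exposed to library compounds with dopamine controls for 90 minutes at 37 degrees C before luminescent detection.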
Large screens that a line does not name were inactive; ! = repeats disagree. A selection: hits, their analogues and other compounds. The true share with any hit is near 3.3%.

CC1CCN(CCCCOc2ccc(Cl)cc2)CC1	none
CCCCNC(=O)CS(=O)Cc1nc(-c2ccc(Cl)cc2)oc1C (stereo not given)	none (no result: PI5P4K alpha inh, D3 ag, PI4K2A inh, D3 antag)
COc1ccc2cc(COC(=O)C3CCN(S(=O)(=O)c4ccc(F)cc4)CC3)ccc2c1	none (no result: PI5P4K alpha inh, D3 ag, PI4K2A inh, D3 antag)
CCCCNc1c(-c2ccc(SC(C)CC)cc2)nc2ccccn12 (stereo not given)	D3 ag 30!
O=S(=O)(Nc1cc(S(=O)(=O)N2CCCC2)ccc1O)c1ccc(Cl)s1	none
O=C(COC(=O)Cc1ccsc1)Nc1cccc(Cl)c1	none
COc1cc(OC)c(OC)cc1CN(C)CC1CCCN(CCc2ccccc2F)C1 (stereo not given)	D3 antag -51
C=CCOC(=O)/C(=C\c1ccccc1)NC(=O)c1ccco1	none
N#C/C(=C\c1cc(O)c(O)c(O)c1)C(N)=O	PI5P4K alpha inh -76
COc1cc2c(cc1OC)CN(CCC(=O)c1ccc(Br)cc1)CC2	PI5P4K alpha inh inconclusive, D3 antag -52.9
O=C1CCC2CN3CCc4c([nH]c5ccccc45)C3CC2C1 (stereo not given)	D3 antag -89.5
COc1ccccc1CNc1nc2ccccc2n1CCN1CCCCC1	D3 antag inconclusive
CCN1CCN(c2nc(Nc3ccccc3F)nc(N)c2[N+](=O)[O-])CC1	D3 antag -62.9
O=S(=O)(NCc1ccccc1Cn1cccn1)c1c(Cl)cccc1Cl	none (no result: PI5P4K alpha inh, D3 ag, PI4K2A inh, D3 antag)
CC(C)c1ccc2c(c1)C(N1CCN(C)CC1)Cc1cccnc1S2 (stereo not given)	D3 antag -104
Cc1ccc(Nc2nc(-c3cnc(N4CCCCC4)nc3C)cc(=O)[nH]2)cc1C	none (no result: PI5P4K alpha inh, D3 ag, PI4K2A inh, D3 antag)
O=C(O)CC1S/C(=N/N=C/c2ccc(-c3ccc(Cl)c([N+](=O)[O-])c3)o2)NC1=O (stereo not given)	none
CCOc1ccc(C(C)NC(=O)c2n[nH]c(=O)c3ccccc23)cc1 (stereo not given)	none (no result: PI5P4K alpha inh, D3 ag, PI4K2A inh, D3 antag)
COc1ccc2[nH]c3c(c2c1)CNCC3	none
COc1ccc(C)cc1S(=O)(=O)Nc1cccc(C)c1	none
Fc1ccc(N2CCN(Cc3cn[nH]c3-c3ccccc3)CC2)cc1	none
CCN1CCN(c2ncnc3scc(-c4ccc(OC)cc4)c23)CC1	D3 antag -61.4
Clc1ccc2c3c([nH]c2c1Cl)CCC3	none (no result: PI5P4K alpha inh, D3 ag, PI4K2A inh, D3 antag)
Cc1cccc(C(=O)NNC(=O)c2ccc3ccccc3c2)c1	LDHA inh -38.5
Cc1ccc2nc(C)cc(C(=O)OC(C)C(=O)NCC(C)C)c2c1 (stereo not given)	LDHA inh -30.4 (no result: PI5P4K alpha inh, D3 ag, PI4K2A inh, D3 antag)
CC(c1ccco1)N(C(=O)C12CC3CC(CC(C)(C3)C1)C2)c1ccccn1 (stereo not given)	D3 antag -57.6
COc1cccc(NC(=S)N(CCCN2CCOCC2)C(C)c2cc3ccccc3o2)c1 (stereo not given)	D3 antag -54.6
COc1ccc(CN2CCC(CNC(=O)NC3CCCCC3)CC2)cc1	D3 antag -54.3
Cc1cccc(C(=O)N=c2c(C#N)cc3c(=O)n4cccc(C)c4nc3n2Cc2ccco2)c1	PI5P4K alpha inh -93, PI4K2A inh inconclusive
COC(=O)c1ccc(/C=C(/C#N)C(=O)Nc2ccc(N3CCOCC3)cc2)cc1	none (no result: PI5P4K alpha inh, D3 ag, PI4K2A inh, D3 antag)
Cc1cc(=O)n(CCO)c(O)c1C#N	none
C=CCOC(=O)C1=C(C)NC(SCC(=O)OCC)=C(C#N)C1c1ccc(O)c(OC)c1 (stereo not given)	PI5P4K alpha inh -54
CC(=O)Nc1ccc(Nc2nc(C)nc3c2nnn3Cc2ccccc2Cl)cc1	D3 antag -74
C=C1C(=O)[C@]23C[C@H]1CC[C@H]2[C@]1(C)[C@@H](OC(C)=O)CC[C@@](C)(C(=O)OC)[C@H]1C[C@@H]3OC(C)=O	D3 antag -107.3
COc1ccc(C2CC(=O)N3CN(Cc4ccco4)CSC3=C2C#N)cc1 (stereo not given)	none (no result: PI5P4K alpha inh)
CC(=O)c1ccccc1NCC(=O)Nc1ccc(C#N)cc1	none (no result: PI5P4K alpha inh, D3 ag, PI4K2A inh, D3 antag)
CCOC(=O)c1c(NC(=O)C2=C(C)NC(=S)NC2c2ccc(C)cc2)sc(C)c1C (stereo not given)	D3 antag -52.6
COc1ccc(N2CC(C(=O)N/N=C/c3cc([N+](=O)[O-])ccc3O)CC2=O)cc1 (stereo not given)	D3 antag -52.2
O=C(Nc1nnc(-c2ccco2)o1)c1ccc(C(F)(F)F)cc1	none (no result: PI5P4K alpha inh, D3 ag, PI4K2A inh, D3 antag)
CCOC(=O)CC[C@@H]1CC[C@]2(CCCN(C(=O)C3CCCC3)C2)O1	none (no result: PI5P4K alpha inh, D3 ag, LDHA inh, D3 antag)
CCOc1ccccc1NC(=O)c1c(Br)cnn1C	D3 ag 35.4
O=C(N/N=C/c1cc([N+](=O)[O-])ccc1O)C12CC3CC(CC(C3)C1)C2	D3 antag -93.0
